High-throughput results (PubChem)
FBW7 activator = activators of human E3 ligase FBW7; actives 0.13% (n = 650,000); normalized activity (activation), % at 26.1 µM; AlphaScreen FBW7–phospho-cyclin E peptide binding, activator screen; Q969H0; in the data active means normalized activity above about 1.9%;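 further: purified mutant Fbw7 with reduced substrate affinity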
Target sequence (Q969H0 whole entry, looked up): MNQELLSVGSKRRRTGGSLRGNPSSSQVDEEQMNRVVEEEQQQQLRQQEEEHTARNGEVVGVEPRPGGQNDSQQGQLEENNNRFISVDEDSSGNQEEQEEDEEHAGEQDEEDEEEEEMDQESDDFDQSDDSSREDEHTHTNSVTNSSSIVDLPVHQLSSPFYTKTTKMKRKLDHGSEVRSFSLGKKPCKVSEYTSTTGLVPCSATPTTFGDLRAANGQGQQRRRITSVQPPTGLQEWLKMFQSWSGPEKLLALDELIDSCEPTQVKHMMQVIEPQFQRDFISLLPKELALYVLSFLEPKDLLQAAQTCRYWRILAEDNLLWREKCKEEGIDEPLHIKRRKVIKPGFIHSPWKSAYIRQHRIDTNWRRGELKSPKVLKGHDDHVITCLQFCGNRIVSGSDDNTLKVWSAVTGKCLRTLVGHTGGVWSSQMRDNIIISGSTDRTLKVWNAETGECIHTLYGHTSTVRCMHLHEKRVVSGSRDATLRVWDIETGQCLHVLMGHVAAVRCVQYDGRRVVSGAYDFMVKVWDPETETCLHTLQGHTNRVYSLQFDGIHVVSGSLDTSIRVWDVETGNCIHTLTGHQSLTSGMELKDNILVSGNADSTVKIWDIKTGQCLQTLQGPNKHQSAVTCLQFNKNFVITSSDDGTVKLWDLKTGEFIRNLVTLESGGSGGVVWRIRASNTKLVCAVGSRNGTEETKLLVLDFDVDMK
GPR151 ag = human GPR151 activation. PathHunter beta-arrestin GPR151 cells, luminescence. activation, % at 11.2 µM. actives 1% (n = 650,000). AID 1508602; in the data active means activation above about 4.9%;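 further: 0% = median of compound wells and 100% = cells with positive control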
TEAD-YAP block = TEAD-YAP interaction inhibition | HEK-TIYL cells, TEAD-Gal4/YAP UAS-luciferase luminescence | inhibition, % at 9.12 µM | actives 1.4% (n = 640,000) | AID 1259422; in the data active means inhibition above about 32%;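 further: 0% = median of test compound wells and 100% = reference inhibitor wells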
MITF inh = blocks human microphthalmia-associated transcription factor; actives 0.91% (n = 650,000); O75030; AlphaScreen MITF homodimerization, bead proximity signal; inhibition, % at 2.6 µM; in the data active means inhibition above about 50%;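 further: 0% = vehicle wells with protein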
An asterisk follows results filed as active; / = no result shown. Compounds with a hit are over-represented: about 3.4% of the library has one in this group of screens.

SMILES | FBW7 activator | GPR151 ag | TEAD-YAP block | MITF inh
CC(=O)Nc1ccc(Nc2nc(Nc3cnccn3)nc3c2ncn3-c2ccsc2)cc1 | 3.7* | 4 | 29 | 7
c1ccc(-n2cnc3c(NC4CC4)nc(-c4ccc(N5CCOCC5)nc4)nc32)cc1 | 1 | -1 | 45* | 11
Cc1cnc(N2C(=O)c3ccc(C(=O)O)cc3C2=O)s1 | 0 | -1 | 2 | -23
CCOC(=O)C1(CCCc2ccccc2)CCN(C(=O)CSc2ncccn2)CC1 | 0 | -1 | -8 | -5
COC(=O)c1ccc(NC(=O)CCn2c(=O)sc3ccccc32)cc1 | 0 | 1 | 4 | -4
CCOC(=O)CSc1nnnn1-c1ccccc1OCC | 0 | 1 | -5 | 8
c1cc(-c2ccc3cnc(Nc4ccc(-n5cnc(N6CCOCC6)n5)cc4)nc3c2)co1 | 0 | 2 | -1 | 37
CCOc1ccc(C(=O)NCCc2ccc(S(N)(=O)=O)cc2)cc1 | -1 | 1 | -9 | -7
CCc1n[n+](CC(=O)c2ccccc2)c(N)s1 | 0 | -9 | 57* | 11
CCOC(=O)C1CCCCN1Cc1ccc(O)cc1 (configuration not stated) | 1 | 0 | 13 | 32
c1ccc(Nc2nc(Nc3ccc(N4CCOCC4)cc3)c3ncn(-c4ccsc4)c3n2)nc1 | 0 | 1 | 37* | 2
O=c1cc(-c2ccccc2)[nH]n1-c1nc2ccccc2[nH]1 | -1 | -1 | 16 | 40
CC(C)n1cnc2c(Nc3ccc(F)cc3)ncnc21 | 0 | -6 | 54* | 18
O=C(c1cccc(I)c1)N1CCCc2ccccc21 | 2.3* | -1 | -8 | 10
Oc1c(C(c2cccs2)N2CCN(c3ccccc3)CC2)ccc2cccnc12 (configuration not stated) | 0 | 0 | 87* | 18
O=C(CNC(=O)C1CCCCC1)NNC(=O)CC12CC3CC(CC(C3)C1)C2 | 0 | -1 | -3 | -7
O=C(CSc1ccc(-c2ccc(-n3ccnc3)cc2)nn1)N1CCc2ccccc21 | 2.3* | -1 | -17 | -35
c1cc2ccc3ncc(-c4ccc(-c5ccn[nH]5)cc4)cc3c2cn1 | 2.0* | 0 | -18 | 12
S=c1nc(Nc2cc(Cl)cc(Cl)c2)c2ccccc2[nH]1 | 0 | 0 | 5 | -1
COc1ccc(C(=O)Nc2ccc3c(c2)OCCO3)cc1 | 0 | -7 | 66* | 1
COc1ccc(CNCCN2CCOCC2)cc1 | 0 | -1 | -5 | -5
Cc1ncn(-c2ccc(Nc3ncc(C)c(Nc4ccccc4C(N)=O)n3)cc2)n1 | 1 | 0 | 88* | 7
CCN(CC)c1nc(Nc2ccc(N3CCOCC3)cc2)nc(Nc2nc3ccccc3n2C)n1 | 0 | -1 | 22 | -1
O=C(NCc1ccncc1)c1ccc(OC2CCN(Cc3cc4ccccc4o3)CC2)cc1 | 0 | 3 | 45* | 3
Cc1nnc2sc(-c3ccc(NC(=O)C(C)(C)C)cc3)nn12 | 0 | -1 | 40* | 1
SMILES | FBW7 activator | GPR151 ag | TEAD-YAP block | MITF inh
Cc1ccc(NC(=O)/C(Cl)=C\c2ccccc2)cc1 | 1 | -4 | 65* | 14
CN1C=C/C(=C/c2cccc[n+]2C)c2ccccc21 | 0 | 0 | 13 | -6
COc1ccc(C(=O)Nn2c(SCC(=O)NCc3ccco3)nc3ccccc3c2=O)cc1 | 0 | 0 | 75* | -10
COc1cccc(C(C[N+](=O)[O-])c2c[nH]c3ccccc23)c1 (configuration not stated) | 0 | 1 | 54* | -12
O=C(C(=O)N1CCN(C(=O)c2ccco2)CC1)c1c(-c2ccccc2)cc2ccccn12 | 0 | 0 | 42* | 3
Nc1nc(/N=C/c2ccccc2Cl)n[nH]1 | 0 | 0 | -6 | 4
COc1ccc(C(=O)Nn2c(C)nc3ccccc3c2=O)cc1 | 0 | -1 | 6 | 2
O=C(Cc1ccc(Cl)cc1)Nc1cccc2cccnc12 | 0 | 1 | 3 | -8
COc1cc2c(c(OC)c1OC)-c1ccc(OC)c(=O)cc1[C@@H](NC(C)=O)CC2 | 0 | -1 | 58* | 16
Cc1ccc2nc(-c3ccccc3)nc(-c3ccc(N)cc3)c2c1 | 0 | -1 | 5 | 6
CC1CCC(C(C)C)C(OC(=O)Cn2c[n+](CC(=O)OC3CC(C)CCC3C(C)C)c3ccccc32)C1 (configuration not stated) | 0 | 1 | 5 | 14
COCCn1c(=NC(=O)c2ccc(Br)cc2)sc2cc(NC(C)=O)ccc21 | 0 | -3 | -7 | -9
CCC(=O)Nc1ccc(NC(=S)NC(=O)/C=C/c2ccco2)cc1 | 0 | 1 | -2 | 12
Cc1ccc(NC(=O)CC[C@H]2CN(Cc3ccccn3)CC[C@H]2N2CCOCC2)cc1 | 1 | -1 | -6 | 9
CCOc1ccc(N(/C=C2\Sc3ccccc3C2=O)C(=O)c2cccc(Cl)c2)cc1 | 0 | -8 | 45* | 9
Oc1cccc(-c2cnn3c(NCCc4cccnc4)ccnc23)c1 | 0 | 0 | 89* | 7
Cc1nc(-n2nnc(C(=O)NCc3ccccc3F)c2C)sc1C | 0 | 2 | 1 | -6
N#Cc1c(/N=C/c2ccc(O)cc2O)sc2c1CCCC2 | 0 | 1 | 61* | 5
CC(C)n1cnc2c(NCc3cccnc3)nc(N3CCCC3CO)nc21 (configuration not stated) | 0 | -1 | 33* | -3
CC(Sc1nnc(C(F)(F)F)n1N)C(=O)NC(c1ccccc1)c1ccccc1 (configuration not stated) | 0 | -2 | 33* | -3
O=C(Nc1nc2ccc(F)cc2s1)c1cccc(Oc2ccccc2)c1 | 0 | -1 | -11 | -3
O=C(NCc1ccccc1)C(c1ccccc1)N(Cc1cccnc1)C(=O)c1csnn1 (configuration not stated) | 6.9* | 1 | -4 | 21
O=C1C=C(NCc2ccccc2)c2ccccc2C1=O | 0 | 0 | 51* | 12
OCC1CCCN1c1cc(Nc2ccc3c(c2)OCO3)ncn1 (configuration not stated) | 0 | -1 | 37* | 3
Cc1ccc(NC(=S)N(Cc2ccccc2)Cc2cccs2)cc1C | 0 | 1 | 57* | -7
SMILES | FBW7 activator | GPR151 ag | TEAD-YAP block | MITF inh
CC(C)C(NC(=O)CN(c1ccc(Br)cc1)S(C)(=O)=O)C(C)C | 0 | 1 | 3 | 3
O=C(N/N=C/c1cc2c([nH]1)CCCC2)c1n[nH]c2c1CCC2 | 0 | -1 | 33* | 21
Cn1nccc1C(=O)NCC1CCC2(CCN(Cc3ccc(Cl)cc3)CC2)O1 (configuration not stated) | 0 | 0 | -5 | 9
O=C(Cn1cnc2c(-c3ccc(F)cc3)csc2c1=O)NCc1ccccc1 | 0 | 0 | 49* | 0
N#C/C(=C\c1cc(Cl)cc(Cl)c1OCc1ccc(Cl)cc1Cl)c1nn(CCO)c(N)c1C#N | 0 | -1 | 5 | 1
COc1ccccc1N1CCN(Cc2cc([N+](=O)[O-])c(O)c3ncccc23)CC1 | -1 | -1 | 6 | 28
COc1ccc(OCC(=O)Nc2nc3ccccc3[nH]2)cc1 | 0 | 3 | -23 | -11
COc1cc(C2C=C(c3cccc(NC(C)=O)c3)Nc3ncnn32)cc(OC)c1OC (configuration not stated) | 0 | 1 | 52* | 1
